Screening data deposited in PubChem by National Center for Advancing Translational Sciences (NCATS).
Hits are enriched below; roughly 3.1% of the tested compounds scored in any of these assays.
TrxR1 substrate: is turned over as a substrate by rat TrxR1. actives 0.01% (n = 390,000). AID 588456. purified TrxR1 substrate turnover, NADPH consumption readout. O89049. Potency, µM (doses to about 114 µM), for the others: at the highest dose activity change, negative = substrate turnover; further: on the % scale 0 is the no-effect control and ±100 the full control effect; nearly all actives have a fitted effect of over 50% in size
Target sequence (O89049 whole entry, looked up): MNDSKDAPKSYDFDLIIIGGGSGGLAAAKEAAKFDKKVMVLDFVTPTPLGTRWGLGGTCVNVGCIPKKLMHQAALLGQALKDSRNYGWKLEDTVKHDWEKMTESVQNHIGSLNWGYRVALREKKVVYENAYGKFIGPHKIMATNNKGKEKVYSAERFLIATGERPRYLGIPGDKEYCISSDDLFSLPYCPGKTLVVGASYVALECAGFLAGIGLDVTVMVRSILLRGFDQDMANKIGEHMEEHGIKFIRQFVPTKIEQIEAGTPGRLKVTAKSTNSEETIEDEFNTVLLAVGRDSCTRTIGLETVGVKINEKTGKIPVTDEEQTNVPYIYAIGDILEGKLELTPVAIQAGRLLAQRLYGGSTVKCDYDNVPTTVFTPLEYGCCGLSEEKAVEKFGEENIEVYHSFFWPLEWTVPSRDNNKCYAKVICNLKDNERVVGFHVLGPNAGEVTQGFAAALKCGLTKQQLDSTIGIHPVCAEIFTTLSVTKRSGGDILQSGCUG
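Rat TrxR1, dispensed at 90 nM, was prereduced with 400 uM NADPH (final) for 5 min at ~22 deg C, then incubated with compound 15 min before 400 uM selenite. A first-read NADPH fluorescence drop versus no-compound background flagged substrates.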
Mito fusion act: mitochondrial division inhibition or fusion activation; S. cerevisiae fusion-defective mutant growth rescue, CellTiterGlo 48 h; actives 0.23% (n = 320,000); AID 485298; Potency, µM (doses to about 46.1 µM), for inactives: at the highest dose growth rescue (activation), most hits filed as activators; further: % of control where 0% means no effect; nearly all actives have a fitted effect of over 45% in size
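Temperature-sensitive fusion-defective S. cerevisiae (e.g. fzo1-1, mgm1-5) were grown with compound in YPEG medium (3% ethanol, 3% glycerol) for 48 hours at 37C. Growth rescue was measured as viability by CellTiterGlo luminescence after 10 minutes at ambient.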
A549 tox-1: A549 cytotoxicity, counter-screen for Nrf2 inhibitors; AID 504648; Potency, µM (doses to about 46 µM), for the others: at the top dose activity change, negative = cytotoxicity, most hits filed as inhibitors; A549 ARE-Fluc cells, CellTiter-Fluor viability, 18-24 h; actives 0.16% (n = 390,000); further: on the % scale 0 is the no-effect control and ±100 the full control effect
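A549 ARE_Fluc cells in 5% FBS OPTI-MEM were exposed to compounds in concentration-response for 18-24 h at 37 deg C. Viability was read by CellTiter-Fluor fluorescence (Ex 405/Em 525) after 30 min, before the luciferase read.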
IDH1 R132H inh: blocks human mutant IDH1 R132H enzyme | AID 602179 | IDH1-R132H enzyme, NADPH consumption, diaphorase/resazurin fluorescence | actives 0.093% (n = 390,000) | Potency, µM (highest dose often 76.6 µM), for inactives: top-dose activity change, negative = inhibition, usual class: inhibitors; further: on the % scale 0 is the no-effect control and ±100 the full control effect; nearly all actives have a fitted effect of over 65% in size
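IDH1-R132H (0.5 ug/mL dispensed) in pH 7.5 Tris buffer was preincubated 30 min with compound, then given a substrate mix of 0.016 mM NADPH and 2 mM alpha-KG for 80 min at room temperature; remaining NADPH was read by diaphorase/resazurin fluorescence.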
rTrxR1 inhibitor: blocks rat thioredoxin reductase 1; Potency, µM (titrated, usually from 114 µM), without a hit: at the highest dose activity change, negative = inhibition, hits mostly inhibitors; O89049; actives 1% (n = 390,000); recombinant rTrxR1, NADPH fluorescence consumption, selenite substrate; further: on the % scale 0 is the no-effect control and ±100 the full control effect; nearly all actives have a fitted effect of over 65% in size
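Rat TrxR1 (90 nM in the dispensed reagent) was pre-reduced with 400 uM NADPH for 5 min at room temperature, then incubated with compound for 15 min. After 400 uM selenite was added, NADPH fluorescence (Ex 340/Em 450 nm) was followed for 8 min.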
Nrf2 inh: blocks Nrf2 signaling. Potency, µM (titrated, usually from 46 µM), without a hit: at the top dose activity change, negative = inhibition, usual class: inhibitors. actives 2.1% (n = 360,000). A549 ARE-Fluc reporter, luciferase luminescence, 18-24 h; further: on the % scale 0 is the no-effect control and ±100 the full control effect; nearly all actives have a fitted effect of over 60% in size
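Concentration-response testing used A549 ARE_Fluc cells at 5000 cells/well. Following an 18-24 h compound incubation, viability was read by fluorescence (Ex 405/Em 525) and luciferase output by luminescence.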
FLuc counter 3: counter-screen for Nrf2 inhibitors: firefly luciferase enzyme inhibition | shares compounds with Nrf2 inh | purified firefly luciferase, luminescence inhibition | Potency, µM (doses to about 57.5 µM), without a hit: top-dose activity change, negative = inhibition, hits mostly inhibitors | actives 4% (n = 1,400); further: on the % scale 0 is the no-effect control and ±100 the full control effect; nearly all actives have a fitted effect of over 65% in size
A549 tox-2: A549 cytotoxicity, Nrf2 inhibitor counterscreen; shares compounds with Nrf2 inh; A549 ARE-Fluc cells, cytotoxicity counterscreen; Potency, µM (titrated, usually from 46.1 µM), without a hit: top-dose activity change, negative = cytotoxicity, most hits filed as inhibitors; actives 2% (n = 1,400);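 further: cells exposed to compounds for 18 to 24 hours; on the % scale 0 is the no-effect control and ±100 the full control effect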
Nrf2 ARE inh: confirmation of Nrf2 inhibitors in A549 ARE reporter cells. shares compounds with Nrf2 inh. A549 ARE-firefly luciferase reporter, luminescence. Potency, µM (top dose mostly 46.1 µM), without a hit: top-dose activity change, negative = inhibition, usual class: inhibitors. actives 74% (n = 1,400); further: on the % scale 0 is the no-effect control and ±100 the full control effect; nearly all actives have a fitted effect of over 65% in size
An asterisk follows results filed as active; u = inconclusive; x = no result given; ! = not confirmed by another sample; [ ] = dose if it differs, or a comment. The call rests on the fitted dose curve; in most records, active means well fitted curve in the direction sought with a large enough effect; inconclusive means small, poorly fitted or top-dose-only effect, or another doubt; inactive means no such curve, though single readings can be large; an effect the other way counts as inactive or inconclusive. Potency means the concentration at half of the fitted maximal effect.

SMILES	TrxR1 substrate	Mito fusion act	A549 tox-1	IDH1 R132H inh	rTrxR1 inhibitor	Nrf2 inh	FLuc counter 3	A549 tox-2	Nrf2 ARE inh
CCOc1ccccc1-c1nnc2n1N=C(c1c(OC)cccc1OC)CS2	x	x	1%	x	x	1%	x	x	x
C=CCOc1ccc(CN(C)C(=O)c2ccc(CNS(=O)(=O)c3ccc(C)c(C)c3)cc2)cc1	3%	13%	u	1%	19%	9.2µM*	0%	-25%	u
COc1cccc2cc(-c3nc(Nc4cccc(C)c4)sc3C)c(=O)oc12	1%[57.1 µM]	x	-10%	20%	13%[57.1 µM]	x	x	x	x
O=C(Cn1ccn(-c2ccc(F)c(F)c2)c(=O)c1=O)c1ccc(F)cc1	-13%	x	-12%	5%	-3%	-14%	x	x	x
CN(C)c1ccc(/C=C/c2cc(/C=C/c3ccc(N(C)C)cc3)c3ccccc3n2)cc1	-1%[0.0914 µM]	x	x	x	27%	x	0.17µM*	-12%	0.58µM*
COc1cccc(C2=Nn3c(nnc3-c3cc(OC)ccc3OC)SC2)c1	x	x	-7%	x	x	10%	x	x	x
CC(=NNc1ccc2ccccc2n1)c1ccccc1O	7%[57.1 µM]	x	1%	11%	-1%[11.4 µM]	u	0.038µM*	-6%	u
CCCCOc1cc(C(=O)NCCN(CC)CC)c2ccccc2n1	-1%	-3%	-6%	2%	7%	9.2µM*!	-1%	-2%	6.5µM*
O=C(CNc1cccc(C(F)(F)F)c1)Nc1cccc(S(=O)(=O)N2CCCC2)c1	-11%	-2%	-23%	-12%	0%	u	x	x	x
CCCCCn1c2c(c(=N)c3ccccc31)CCC2	-9%[57.1 µM]	1%	-5%	7%	35%[57.1 µM]	2.6µM*	2%	-10%	4.1µM*
COc1ccc(CNc2nc3c(c(=O)n(Cc4ccc(Cl)cc4)c(=O)n3C)n2C)cc1	-12%	9%	u	-2%	1%	9.2µM*	0%	-19%	13µM*
Cc1ccccc1C(=O)Nc1cccc(NC(=S)NC(=O)c2cccs2)c1	6%	-5%	-9%	5%	0%	-21%	x	x	x
CC(Nc1ncnc2sccc12)c1ccccc1 (stereo unspecified)	1%	4%	-7%	1%	8%	1.6µM*	0%	0%	1.5µM*
COc1ccc(NC(=S)N2CCC(Cc3ccccc3)CC2)cc1OC	-5%	-2%	2%	0%	-1%	u	x	x	x
CC(C)(C)C1CC=C2C(C#N)=C(N)C(C#N)(C#N)C(c3cccs3)C2C1 (stereo unspecified)	x	25%	x	x	x	x	x	x	x
COc1cccc(-c2nc(CS(=O)(=O)CC(=O)NCc3cccc(Cl)c3)c(C)o2)c1	3%	x	-6%	-18%	1%	-1%	x	x	x
CC(=O)c1c(-c2ccccc2)[nH]c2ccccc12	2%[57.1 µM]	-9%	-5%	15%	-1%[57.1 µM]	u	x	x	x
Cc1ccc(NC(=O)NCc2cccn2Cc2ccccc2)c(C)c1	-3%[57.1 µM]	x	18%	-14%	13%[57.1 µM]	9%	x	x	x
COc1cccc(N=Nc2ccc(O)c3ncccc23)c1	-7%	31%	u	-8%	11%	u	x	x	x
Fc1ccc2[nH]c3c(Cl)ncnc3c2c1	58%	-19%	-1%	6%	30%	4%	x	x	x
C[C@@H]1C[C@H]2[C@@H]3CCC4=CC(=O)C=C[C@]4(C)[C@@]3(F)[C@@H](O)C[C@]2(C)[C@@]1(O)C(=O)CO	-5%	-1%	-9%	9%	-11%	0.0046µM*	1%	-4%	0.0052µM*
O=C(C[n+]1cccc(Br)c1)c1ccc2ccccc2c1	-2%	x	x	x	-21%	x	x	x	x
COc1ccccc1NS(=O)(=O)c1ccc(Cl)c(NC(=S)NC(=O)C2CCCC2)c1	-11%	u	-4%	-1%	-29%	u	x	x	x
O=C(CNc1cc(S(=O)(=O)N2CCCC2)ccc1OCC(F)(F)F)Nc1cccc(C(F)(F)F)c1	-15%	-4%	-19%	-1%	-3%	7.3µM*	0%	-18%	13µM*
COc1cccc(OCCSc2nc3ccccc3c(=O)[nH]2)c1	0%[57.1 µM]	-5%	-1%	26%	12%[57.1 µM]	-30%	x	x	x
SMILES	TrxR1 substrate	Mito fusion act	A549 tox-1	IDH1 R132H inh	rTrxR1 inhibitor	Nrf2 inh	FLuc counter 3	A549 tox-2	Nrf2 ARE inh
CC(C)Cn1c(C(C)C)nc([N+](=O)[O-])c1S(=O)(=O)c1ccc(F)cc1	3%	1%	u	5%	u	9.2µM*	1%	-18%	-22%
Cc1c(/C=N/NC(=O)c2cccnc2)c2ccccc2n1Cc1ccccc1	-16%[57.1 µM]	-4%	u	7%	13%[57.1 µM]	6.5µM*	u	-8%	9.2µM*
COc1ccc(N2CCN(C(=O)c3cc4cc5ccc(Cl)cc5nc4o3)CC2)cc1	-8%	x	11%	-6%	2%	4%	x	x	x
O=C(Cn1c(=O)n2nc(-c3cccc(F)c3)nc2c2ccccc21)N1CCN(c2ccc(F)cc2)CC1	1%[57.1 µM]	x	3%	8%	19%[57.1 µM]	x	x	x	x
O=C(Nc1cccc(F)c1)C1CCN(S(=O)(=O)c2cccc3nsnc23)CC1	-9%	x	-16%	-2%	-77%	0.0082µM*	1%	-6%	-27%
O=C(Nc1nc(-c2cccs2)cs1)c1ccc(S(=O)(=O)N2CCCC2)cc1	-3%[57.1 µM]	3%	u	1%	-3%[57.1 µM]	9.2µM*	-19%	-19%	u
Nc1ccc(C(=O)c2cccs2)cn1	-2%[57.1 µM]	1%	7%	5%	19%[2.29 µM]	u	x	x	x
CCCCN(C)C(=O)C1CCCN(c2ncnc3onc(C)c23)C1 (stereo unspecified)	1%	x	-21%	1%	16%	9.2µM*	-1%	-19%	2.9µM*
